High-throughput results from PubChem.
HCMV antiviral: qHTS Assay for inhibitors of the human cytomegalovirus (HCMV); HFF cells, HCMV-luciferase reporter, 72 h; hits give low values; 4.5% of 410,000 active; activity change, negative = inhibition, % at 57.5 µM; AID 1259415, 2018; in the data active = activity change below about -60%; inconclusive = no clear call, values can overlap the other calls; inactive = above about -39%
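Screen run at 2 compound doses on HFFs infected with reporter HCMV, MOI 1 PFU/cell. Luciferase activity from cell lysates at 72 h post infection gave inhibition relative to buffer-only and Salinomycin wells.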
LASV entry inh: qHTS for Inhibitors of binding or entry into cells for Lassa Virus. 1.2% of 300,000 active. Lassa virus pseudotype entry inhibition, cell reporter. Potency, µM (highest dose often 37.9 µM), for the others: at the highest dose activity change, negative = inhibition, usual class: inhibitors; calls by dose curve; tested in HEK293 cells; note: potency is the fitted concentration of half-maximal effect; nearly all actives have a fitted effect of over 50% in size
MARV entry inh: qHTS for inhibitors of binding or entry into cells for Marburg Virus | Potency, µM (top dose mostly 37.8 µM), for the others: at the top dose activity change, negative = inhibition, usual class: inhibitors | Marburg virus pseudotyped entry inhibition, cell reporter | 1.8% of 300,000 active; calls by dose curve; tested in HEK293 cells; note: potency is the fitted concentration of half-maximal effect
HCV inh: qHTS Assay for Inhibitors of Hepatitis C Virus (HCV). 3.4% of 340,000 active. Potency, µM (doses to about 41.8 µM), for inactives: at the top dose activity change, negative = inhibition, usual class: inhibitors. Huh7.5.1 HCVcc-Cre infection, luciferase reporter, 44 h; note: potency is the fitted concentration of half-maximal effect
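Luciferase read-out (15 sec integration) after a 15 min room-temperature substrate step quantifies HCVcc-Cre infection. Cells, 1,000 per well, had compound added 4 h post-plating, then virus at ~0.5 moi, and were cultured 44 h.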
Pf growth 96h: Primary qHTS for delayed death inhibitors of the malarial parasite plastid, 96 hour incubation. 6.9% of 320,000 active. Potency, µM (top dose mostly 28.7 µM), for inactives: top-dose activity change, negative = inhibition, hits mostly inhibitors. P. falciparum luciferase reporter growth, 96 h; note: potency is the fitted concentration of half-maximal effect
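Infected RBCs, 2% Hct / 0.05% parasitemia final; luciferase-reporter P. falciparum; cpd 96 h, 37 C, 5% CO2; luciferase detection reagent; luminescence.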
Pf growth 48h: Primary qHTS for delayed death inhibitors of the malarial parasite plastid, 48 hour incubation; Potency, µM (titrated, usually from 28.7 µM), for the others: at the top dose activity change, negative = inhibition, most hits filed as inhibitors; P. falciparum luciferase growth in erythrocytes, 48 h; AID 504832, 2011; 5.9% of 310,000 active; note: potency is the fitted concentration of half-maximal effect
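Here the parasites carry a stable luciferase gene and grow inside erythrocytes in Albumax-based RPMI medium with compound for one erythrocytic cycle. Activity is scored as loss of luminescent signal.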
An asterisk follows results filed as active; [ ] = remark or other dose. This is a sample that favours compounds with a hit; in the whole collection about 14% have one here. Unless noted, calls come from the whole dose curve; as a rule, active = well fitted inhibition curve with a large enough effect; inconclusive = small, poorly fitted or top-dose-only effect, or another doubt; inactive = no such curve, though single readings can be large or run the other way. % is set by controls: 0 for no effect and ±100 for the full control effect.

What do the screens show for `Cc1ccc(F)cc1C(=O)Nc1ccn2ccnc2n1`?
HCMV antiviral: 1.6

What do the screens show for `COc1ccc(Oc2c(-c3ccc(O)cc3O)n[nH]c2C)cc1`?
HCMV antiviral: 19.8; LASV entry inh: inconclusive; MARV entry inh: 20.9%[46.1 µM]; HCV inh: -16.4%; Pf growth 96h: 2.7%; Pf growth 48h: 10.6%

How did Cc1c(NC(=O)/C=C/c2cn(-c3ccccc3)nc2-c2ccc(F)cc2)c(=O)n(-c2ccccc2)n1C do in these assays?
HCMV antiviral: 0.0; MARV entry inh: -0.8%; HCV inh: 11.2µM*; Pf growth 96h: 9.28µM*; Pf growth 48h: 3.9%

How did CC(C)Oc1ccc(C(=O)Nc2ccc(N3CCCC3)cc2)cc1 do in these assays?
LASV entry inh: 0.8%; MARV entry inh: 17.9%; HCV inh: inconclusive; Pf growth 96h: 9.28µM*; Pf growth 48h: 13.1µM*

Results for CCOc1cc(NC(=O)CCl)c(OCC)cc1NC(=O)CCl ?
HCMV antiviral: inconclusive; LASV entry inh: inconclusive; MARV entry inh: inconclusive; HCV inh: inconclusive; Pf growth 96h: inconclusive; Pf growth 48h: 58.9%

Results for COc1ccc(C(=O)NC(=S)NNC(=O)c2ccncc2)cc1Br ?
HCMV antiviral: -1.9; HCV inh: -4.3%; Pf growth 96h: inconclusive; Pf growth 48h: 13.1µM*

How did CCOC(=O)c1sc2nc(SCC#N)n(CC3CCCO3)c(=O)c2c1C (stereo not drawn) do in these assays?
HCMV antiviral: -29.5; LASV entry inh: inconclusive; MARV entry inh: inconclusive; HCV inh: 1.3%; Pf growth 96h: inconclusive; Pf growth 48h: 4.0%

Results for O=C(CSC1=N/C(=C/c2ccc(Cl)c(Cl)c2)C(=O)N1c1ccccc1F)NC1CC1 ?
HCMV antiviral: inconclusive; LASV entry inh: inconclusive; MARV entry inh: inconclusive; HCV inh: -14.8%; Pf growth 96h: 29.0%; Pf growth 48h: 11.9%

What do the screens show for `CC1(C)CC(=O)C=C(c2ccc(-c3cccc(C(N)=O)c3)cc2)C1=O`?
HCMV antiviral: 11.6

Results for O=C(NCc1ccc2c(c1)OCO2)C1CCN(S(=O)(=O)N2CCOCC2)CC1 ?
HCMV antiviral: -15.0; LASV entry inh: 8.2%; MARV entry inh: 13.0%; HCV inh: 21.5%; Pf growth 96h: 3.7µM*; Pf growth 48h: 8.3%

How did Cc1ccc(NC(=O)/C(C#N)=C\c2ccc(-c3ccc(Cl)cc3)o2)c(C)c1 do in these assays?
HCMV antiviral: inconclusive; LASV entry inh: 25.9%[46.1 µM]

Results for Cc1ccc(CNC(=O)C2CCC(=O)N(Cc3cccc(F)c3)C2)s1 (stereo not drawn) ?
HCMV antiviral: 8.1

Results for Cc1cccc(NCC(=O)N/N=C\c2cccc(Oc3ccccc3)c2)c1 ?
HCMV antiviral: -67.2*; LASV entry inh: inconclusive; MARV entry inh: inconclusive; HCV inh: -19.9%; Pf growth 96h: -8.3%; Pf growth 48h: -22.7%

How did CC(C)C(=O)N1CCN(c2ccc(NC(=O)c3ccc4c(c3)OCCO4)cc2)CC1 do in these assays?
HCMV antiviral: -30.3; LASV entry inh: -0.3%; MARV entry inh: -19.8%; HCV inh: -7.8%; Pf growth 96h: 0.0%; Pf growth 48h: -17.4%

What do the screens show for `c1ccc2c(c1)CCC[C@H]2C1=NCCN1`?
MARV entry inh: 31.4%

Results for CCOc1ccc(N(CC(=O)Nc2ccccc2OC)S(=O)(=O)c2ccccc2)cc1 ?
HCMV antiviral: -86.7*; HCV inh: inconclusive; Pf growth 96h: 73.3%; Pf growth 48h: inconclusive

What do the screens show for `CCC(O)CC(C(=O)NNc1ccccc1)C(=O)NNc1ccccc1` (stereo not drawn)?
HCMV antiviral: -37.8; LASV entry inh: inconclusive; MARV entry inh: 2.51µM*; HCV inh: -6.0%; Pf growth 96h: inconclusive; Pf growth 48h: 7.5%

What do the screens show for `CSc1cc(-c2ccc(Cl)cc2)c(C(=O)NC(C)C)s1`?
HCMV antiviral: -5.1; LASV entry inh: 2.9%; MARV entry inh: 13.5%; HCV inh: -23.6%; Pf growth 96h: -4.4%; Pf growth 48h: -4.3%

Results for O=C1C(C23CC4CC(CC(C4)C2)C3)C(=O)N(c2ccccc2)N1c1ccccc1 ?
HCMV antiviral: 5.0; LASV entry inh: -14.0%; MARV entry inh: 7.3%; HCV inh: 14.1%; Pf growth 96h: 7.38µM*; Pf growth 48h: -8.9%

Results for O=C(N/N=C/c1ccc(O)cc1O)c1ccncc1 ?
HCMV antiviral: 12.4; HCV inh: inconclusive; Pf growth 96h: 11.7µM*; Pf growth 48h: inconclusive

How did O=C(CSC1=Nc2ccccc2C2=NC(Cc3ccccc3)C(=O)N12)Nc1cccc(Cl)c1 (stereo not drawn) do in these assays?
HCMV antiviral: -71.6*; LASV entry inh: inconclusive

What do the screens show for `COc1ccc(NC(=O)N(C)C[C@H]2Oc3c(NS(=O)(=O)c4cccs4)cccc3C(=O)N([C@@H](C)CO)C[C@@H]2C)cc1`?
HCMV antiviral: -2.2; HCV inh: 4.5%

Results for CC(N)=NCCC[C@H](N)C(=O)O ?
MARV entry inh: 2.1%

How did CCOC(=O)N1CCN(c2ncnc3scc(-c4ccccc4)c23)CC1 do in these assays?
HCMV antiviral: -31.7; LASV entry inh: -20.4%[46.1 µM]; MARV entry inh: inconclusive; HCV inh: 8.91µM*; Pf growth 96h: inconclusive; Pf growth 48h: inconclusive

Results for COc1ccc(/C=N/OCC(=O)NC(c2ccccc2)c2ccccc2)cc1OC ?
HCMV antiviral: -65.5*; LASV entry inh: inconclusive; MARV entry inh: inconclusive; HCV inh: 3.98µM*; Pf growth 96h: 8.28µM*; Pf growth 48h: 9.28µM*

How did CC[N+](C)(C)Cc1ccccc1Br do in these assays?
HCMV antiviral: -10.3; LASV entry inh: -20.9%; MARV entry inh: inconclusive; HCV inh: -11.4%[8.37 µM]; Pf growth 96h: 3.22µM*; Pf growth 48h: inconclusive

Results for COc1cccc(Cn2c(Oc3ccccc3)nc3c2c(=O)n(C)c(=O)n3C)c1 ?
HCMV antiviral: -34.3; LASV entry inh: inconclusive; MARV entry inh: -1.0%; HCV inh: inconclusive; Pf growth 96h: inconclusive; Pf growth 48h: 0.657µM*

How did Cc1ccc(NC(c2nnc(-c3ccccc3)o2)c2ccccc2F)c(Cl)c1 (stereo not drawn) do in these assays?
HCMV antiviral: 26.7; LASV entry inh: 11.6%[46.1 µM]; MARV entry inh: 19.0%[46.1 µM]
